Screens from PubChem.
TLR9-MyD88 inh: inhibitors of human TLR9-MyD88 binding; Q9NR96+Q99836; CHO BLA complementation TLR9-MyD88, CCF4 FRET ratio; inhibition, % at 4.98 µM; hit rate 0.21% among 340,000; AID 504734;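 active = inhibition above the mean over all tested compounds plus 3 SD, cut at about 21% in these data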;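 note: 0% = DMSO only wells and 100% = clavulanate BLA inhibitor control wells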
TLR4-MyD88 BLA: TLR4-MyD88 interaction inhibition in cells; O00206+Q99836; HeLa CL3-4 TLR4/MyD88 BLA complementation, FRET ratio; inhibition, % at 8.4 µM; hit rate 0.18% among 200,000; in the data active = inhibition above about 25%;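 note: 0% = vehicle and 100% = reference inhibitor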
NTR1 agonist: activates human neurotensin receptor 1; P30989; NTR1-U2OS beta-arrestin-GFP spot imaging, agonist mode; activation, % at 20 µM; hit rate 0.17% among 330,000;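 active = activation at or above 40% of the spot to cytoplasm intensity ratio, with at least 20 cells analyzed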;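 note: 0% = DMSO without peptide and 100% = 100 nM NTR1 peptide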
ABHD5 PLIN5 PPI: ABHD5-PLIN5 protein interaction inhibition. Q00G26+Q8WTS1. inhibition, % at 4 µM. Split G. princeps luciferase complementation, luminescence, 4 h. hit rate 0.78% among 360,000;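 active = inhibition above the mean inhibition across every tested compound plus 3 SD, cut at about 22% in these data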;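 note: 0% = DMSO only wells and the 100% control is not disclosed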
Beta2AR agonist: activates human beta-2 adrenergic receptor causing internalization. P07550. Am2.2-beta2AR cells, FAP receptor internalization, flow cytometry. response, % (no concentration beside the values). hit rate 0.43% among 340,000;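 active = response above a set limit, near 3 SD of response in nonfluorescent compounds, cut at about 42% in these data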
NOD2-RIPK2 inh: blocks binding of human NOD2 to RIPK2; O43353; CHO BLA complementation NOD2-RIPK2, CCF4 ratio; inhibition, % at 4.98 µM; hit rate 0.38% among 360,000; AID 624267; in the data active = inhibition above about 21%;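 note: 0% = vehicle only and 100% = reference blocker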
NOD2 RIPK2 conf: NOD2-RIPK2 interaction inhibition confirmed; shares compounds with NOD2-RIPK2 inh; hit rate 70% among 1,200; AID 624370; inhibition, % at 4.98 µM; CHO cells, NOD2-RIPK2 BLA complementation, CCF4 FRET;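 active = mean inhibition across replicates above a set limit taken from the earlier primary screen, cut at about 21% in these data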;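 note: 0% = DMSO-only wells and the high end = clavulanate BLA-blocked wells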
BLA counter: counter-screen for NOD2-RIPK2 interaction inhibitors: BLA reporter; inhibition, % at 4.98 µM; CHO BLA reporter, CCF4 FRET ratio, counterscreen; AID 624371; hit rate 57% among 1,200; shares compounds with NOD2-RIPK2 inh;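 active = mean inhibition above the low-control mean inhibition plus three low-control SD, cut at about 11% in these data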;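 note: 0% = DMSO only wells and 100% = clavulanate high control wells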
An asterisk follows results filed as active; . = not tested or not shown. Compounds with a hit are over-represented: about 1.5% of the library has one in this group of screens.

SMILES	TLR9-MyD88 inh	TLR4-MyD88 BLA	NTR1 agonist	ABHD5 PLIN5 PPI	Beta2AR agonist	NOD2-RIPK2 inh	NOD2 RIPK2 conf	BLA counter
O=C(NCc1ccccc1)C(c1ccc(-c2ccccc2)cc1)n1c(=O)c(-c2cc3ccccc3[nH]2)nc2ccccc21 (centres undefined)	.	.	.	-8	.	23*	42*	66*
CCc1ccc(S(=O)(=O)/N=C2\C=CC(=O)c3ccccc32)cc1	.	0	-1	.	.	.	.	.
COCCNC(=S)N/N=C/c1ccc(-c2ccc([N+](=O)[O-])cc2)o1	14	.	35	4	4	31*	44*	47*
NC(CCc1ccccc1)c1csc(Nc2nncc3ccccc23)n1 (centres undefined)	.	.	.	0	.	24*	8	8
O=C(NCC(F)(F)F)c1[nH]c(C(F)(F)F)nc1-c1ccccc1	.	.	.	1	.	-7	.	.
O=C(Nc1cnccn1)c1csc2ccccc12	-1	-3	-1	1	8	33*	-4	-3
CCOC(=O)C1=C(N)n2c(s/c(=C\c3cccs3)c2=O)=C(C(=O)OCC)C1c1cccs1 (centres undefined)	1	-3	2	7	8	27*	11	4
O=C(/C=C/N1CCOCC1)c1coc2ccccc12	-5	2	0	3	0	29*	-2	-8
CC(=O)c1ccc(OC2(C)CCN(Cc3cc4ccccc4[nH]3)C2)cc1 (centres undefined)	.	.	.	7	.	11	.	.
O=C(C[n+]1ccccc1)c1ccc(NC(=O)c2ccccc2)cc1	0	15	-2	2	-4	35*	-1	-7
O=C(CSc1nnc(-c2cccnc2)n1Cc1ccco1)c1ccc(Br)cc1	-2	-17	2	2	-8	-10	.	.
CN1Cc2c(N3CCOCC3)nc3sc(C(=O)c4ccc(Br)cc4)c(N)c3c2CC1(C)C	.	.	8	20	20	24*	29*	30*
COc1ccccc1C(=O)Nc1nc2cc3c(cc2s1)OCCO3	8	-6	0	-4	0	1	.	.
Cc1ccc(S(=O)(=O)Nc2ccc(O)c3ncccc23)cc1	1	-13	-1	1	1	4	.	.
Cc1[nH]n(-c2ccccc2)c(=O)c1C(C[N+](=O)[O-])c1ccc(Br)cc1 (centres undefined)	-6	9	17	14	28	8	.	.
C(=Cc1c[nH]c2ccccc12)c1ccc2ccccc2n1	11	.	.	1	-289	29*	33*	47*
O=C(CN1CCN(S(=O)(=O)c2ccc(Br)cc2)CC1)N/N=C/c1ccc(Cl)c([N+](=O)[O-])c1	16	-4	13	5	9	33*	32*	4
COc1ccc2c(c1)sc1nc(-c3ccccc3)cn12	-8	-5	4	-9	12	40*	9	-1
CCOC(=O)C1(C)CCCN1C(=O)c1cccc2ccccc12 (centres undefined)	.	.	.	5	.	-14	.	.
COc1cccc(Nc2nc(C(N)Cc3ccc(C(F)(F)F)cc3)cs2)n1 (centres undefined)	.	.	.	-21	.	6	.	.
Cc1cc(C)c(S(=O)(=O)/N=C2\C=C(NS(=O)(=O)c3ccccc3)C(=O)c3ccccc32)c(C)c1	2	.	7	3	3	0	.	.
O=C(c1ccc2ccccc2c1)N1CCN(S(=O)(=O)/C=C/c2ccccc2)CC1	4	-9	0	3	4	5	.	.
COc1ccc(C2=NN(c3ccc(C(=O)O)cc3)C(c3ccc(OC)c(OC)c3)C2)cc1 (centres undefined)	9	.	2	-3	7	25*	20	31*
COc1cc(NC(=O)Cn2c(C)cc3ccccc3c2=O)cc(OC)c1OC	-2	1	0	4	-3	32*	6	-2
Nc1ccc2c(c1)[nH]c(=O)c1cc(N)ccc12	-8	.	.	7	.	2	.	.
CC(/C=C\c1ccccc1)=C/C(=O)O	-3	.	0	-2	4	2	.	.
